The source of these data is article PMC7862700, “An all-to-all approach to the identification of sequence-specific readers for epigenetic DNA modifications on cytosine”.

Assay in all cases: DAPPL (digital affinity profiling via proximity ligation, sequencing); 10 mM Tris-HCl pH 7.5, 50 mM NaCl, 1 mM DTT, 4% glycerol, room temperature, 30 min; GST-TFs on glutathione beads, 16-mer random dsDNA library, 0.1% formaldehyde crosslink after washing; high values mean tight binding
The target of one experiment is T1, FLI1 (Homo sapiens, UniProt Q01543 1-452).
T1 sequence: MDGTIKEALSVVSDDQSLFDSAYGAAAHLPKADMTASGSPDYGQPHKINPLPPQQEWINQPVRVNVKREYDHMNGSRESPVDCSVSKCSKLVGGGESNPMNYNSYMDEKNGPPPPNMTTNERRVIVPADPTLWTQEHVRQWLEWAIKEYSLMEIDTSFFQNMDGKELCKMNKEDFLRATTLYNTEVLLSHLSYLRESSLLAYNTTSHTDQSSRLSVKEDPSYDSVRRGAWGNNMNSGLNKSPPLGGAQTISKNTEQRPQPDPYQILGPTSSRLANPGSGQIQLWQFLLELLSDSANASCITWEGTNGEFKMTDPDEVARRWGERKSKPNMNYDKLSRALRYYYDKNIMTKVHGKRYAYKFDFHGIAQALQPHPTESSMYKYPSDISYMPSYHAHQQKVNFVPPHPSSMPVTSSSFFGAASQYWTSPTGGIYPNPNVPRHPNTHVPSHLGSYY
The conditions noted are these: protein: recombinant; tags: N-terminal GST; dsDNA, one strand shown. The procedure, abridged:
(§1)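 Beads coated with glutathione captured GST-fused human transcription factors that had been expressed in yeast, and the factors were then given DNA barcodes and pooled with a tag-only sample. The pools were incubated with 200 nmole of a random double-stranded 16-mer DNA library in Tris/NaCl/DTT/glycerol buffer for 30 min at room temperature, washed, crosslinked with 0.1% formaldehyde and proximity-ligated with BsaI/T4 ligase at 37 °C for 1 h. PCR amplification and Illumina NextSeq500 sequencing came last. Binding signal is each hexamer's read frequency for a factor divided by its frequency for the tag-only sample.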

The target in another experiment is T2, ELK1 (Homo sapiens, UniProt P19419 1-428).
T2 sequence: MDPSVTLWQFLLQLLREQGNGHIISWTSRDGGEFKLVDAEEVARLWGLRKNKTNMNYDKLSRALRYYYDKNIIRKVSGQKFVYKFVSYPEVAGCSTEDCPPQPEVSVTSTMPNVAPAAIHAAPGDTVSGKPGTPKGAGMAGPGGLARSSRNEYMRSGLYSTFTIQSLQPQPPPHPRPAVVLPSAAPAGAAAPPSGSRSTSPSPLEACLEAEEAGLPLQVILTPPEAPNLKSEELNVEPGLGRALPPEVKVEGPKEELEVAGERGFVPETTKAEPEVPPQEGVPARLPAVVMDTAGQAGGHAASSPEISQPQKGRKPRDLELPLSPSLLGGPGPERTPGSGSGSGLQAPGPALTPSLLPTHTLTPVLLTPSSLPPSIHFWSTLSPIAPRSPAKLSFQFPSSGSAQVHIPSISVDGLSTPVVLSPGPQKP
The following applies: protein: recombinant; tags: N-terminal GST; dsDNA, one strand shown. In a few lines: as §1

A further experiment concerns the target T3, GABPA (Homo sapiens, UniProt Q06546 1-454).
T3 sequence: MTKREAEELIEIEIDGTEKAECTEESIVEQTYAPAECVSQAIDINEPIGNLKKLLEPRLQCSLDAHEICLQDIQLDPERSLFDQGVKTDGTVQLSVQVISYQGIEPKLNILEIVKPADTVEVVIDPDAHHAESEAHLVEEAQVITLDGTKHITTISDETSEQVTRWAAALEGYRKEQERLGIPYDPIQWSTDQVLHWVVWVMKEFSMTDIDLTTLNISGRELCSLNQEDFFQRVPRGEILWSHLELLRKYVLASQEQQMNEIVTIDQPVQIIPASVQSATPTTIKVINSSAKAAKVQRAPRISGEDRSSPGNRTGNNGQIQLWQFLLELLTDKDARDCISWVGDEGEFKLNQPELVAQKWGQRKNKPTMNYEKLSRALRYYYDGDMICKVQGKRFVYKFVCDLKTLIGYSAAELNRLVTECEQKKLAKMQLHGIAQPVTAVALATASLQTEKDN
The conditions noted are these: protein: recombinant; tags: N-terminal GST; dsDNA, one strand shown. The procedure, abridged: as §1

The target in a further experiment is T4, ERG (Homo sapiens, UniProt P11308 1-479).
T4 sequence: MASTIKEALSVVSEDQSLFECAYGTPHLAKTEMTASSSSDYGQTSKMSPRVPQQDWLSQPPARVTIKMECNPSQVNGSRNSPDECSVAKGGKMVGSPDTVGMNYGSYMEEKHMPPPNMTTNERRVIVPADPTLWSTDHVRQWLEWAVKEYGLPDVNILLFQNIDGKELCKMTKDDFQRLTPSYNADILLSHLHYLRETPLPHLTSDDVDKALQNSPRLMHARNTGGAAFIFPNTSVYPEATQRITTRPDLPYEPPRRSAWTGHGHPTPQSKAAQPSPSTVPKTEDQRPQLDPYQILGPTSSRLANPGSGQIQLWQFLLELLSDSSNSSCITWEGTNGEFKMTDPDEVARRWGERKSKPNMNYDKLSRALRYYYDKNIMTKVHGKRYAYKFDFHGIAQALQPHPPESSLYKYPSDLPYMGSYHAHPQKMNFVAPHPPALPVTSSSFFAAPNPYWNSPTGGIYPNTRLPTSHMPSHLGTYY
The conditions noted are these: protein: recombinant; tags: N-terminal GST; dsDNA, one strand shown. The procedure, abridged:
as §1

A further experiment concerns the target ELF1 (Homo sapiens, UniProt P32519 1-619). The following applies: protein: recombinant; tags: N-terminal GST; dsDNA, one strand shown. The procedure, abridged: as §1
The next experiment has as its target T5, EHF (Homo sapiens, UniProt Q9NZC4 1-300).
T5 sequence: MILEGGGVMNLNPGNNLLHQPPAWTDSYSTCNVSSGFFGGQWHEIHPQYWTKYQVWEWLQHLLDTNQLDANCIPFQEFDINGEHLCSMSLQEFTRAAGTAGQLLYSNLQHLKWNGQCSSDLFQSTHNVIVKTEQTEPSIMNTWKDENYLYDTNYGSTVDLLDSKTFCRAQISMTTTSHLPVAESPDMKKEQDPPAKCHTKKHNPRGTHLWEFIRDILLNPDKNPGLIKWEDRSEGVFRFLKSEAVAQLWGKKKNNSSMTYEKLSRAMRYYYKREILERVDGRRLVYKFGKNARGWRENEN
The following applies: protein: recombinant; tags: N-terminal GST; dsDNA, one strand shown. In a few lines:
as §1

A further experiment addresses SPI1 (Homo sapiens, UniProt P17947 1-270). The following applies: protein: recombinant; tags: N-terminal GST; dsDNA, one strand shown. The procedure, abridged:
as §1

The target in a further experiment is SPIB (Homo sapiens, UniProt Q01892 1-262). The following applies: protein: recombinant; tags: N-terminal GST; dsDNA, one strand shown. In a few lines: as §1
Chain of SPIB (Q01892 whole entry): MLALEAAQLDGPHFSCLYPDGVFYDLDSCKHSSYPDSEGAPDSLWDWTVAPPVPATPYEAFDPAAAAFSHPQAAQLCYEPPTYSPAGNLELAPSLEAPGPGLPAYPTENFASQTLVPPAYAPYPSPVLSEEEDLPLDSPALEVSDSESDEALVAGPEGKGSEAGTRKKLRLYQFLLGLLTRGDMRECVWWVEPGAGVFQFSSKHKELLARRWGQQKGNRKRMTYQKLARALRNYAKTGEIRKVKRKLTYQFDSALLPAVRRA
For a further experiment, the target named is T6, ELK3 (Homo sapiens, UniProt P41970 1-407).
T6 sequence: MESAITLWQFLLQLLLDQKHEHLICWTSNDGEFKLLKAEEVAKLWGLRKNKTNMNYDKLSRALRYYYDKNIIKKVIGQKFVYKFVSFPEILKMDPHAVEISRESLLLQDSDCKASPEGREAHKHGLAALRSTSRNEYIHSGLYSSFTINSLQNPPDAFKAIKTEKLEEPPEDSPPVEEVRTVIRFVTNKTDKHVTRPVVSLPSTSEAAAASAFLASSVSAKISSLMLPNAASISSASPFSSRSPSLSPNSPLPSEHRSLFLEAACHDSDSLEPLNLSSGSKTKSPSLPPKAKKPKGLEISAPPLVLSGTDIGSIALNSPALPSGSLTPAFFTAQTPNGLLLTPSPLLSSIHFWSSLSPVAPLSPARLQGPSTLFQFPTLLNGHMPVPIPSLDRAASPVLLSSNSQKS
The following applies: protein: recombinant; tags: N-terminal GST; dsDNA, one strand shown. In a few lines:
as §1

The target in the next experiment is T7, FEV (Homo sapiens, UniProt Q99581 1-238).
T7 sequence: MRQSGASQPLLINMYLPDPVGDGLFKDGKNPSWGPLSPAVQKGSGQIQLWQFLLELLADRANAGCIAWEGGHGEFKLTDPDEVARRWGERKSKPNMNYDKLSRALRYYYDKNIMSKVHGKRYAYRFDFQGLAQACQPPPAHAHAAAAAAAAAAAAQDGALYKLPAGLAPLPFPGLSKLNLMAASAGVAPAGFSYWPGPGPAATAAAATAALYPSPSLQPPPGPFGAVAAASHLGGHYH
The following applies: protein: recombinant; tags: N-terminal GST; dsDNA, one strand shown. The procedure, abridged:
as §1

In another experiment the target is ETV5 (Homo sapiens, UniProt P41161 1-510). The conditions noted are these: protein: recombinant; tags: N-terminal GST; dsDNA, one strand shown. In a few lines: as §1
Chain of ETV5 (P41161 whole entry): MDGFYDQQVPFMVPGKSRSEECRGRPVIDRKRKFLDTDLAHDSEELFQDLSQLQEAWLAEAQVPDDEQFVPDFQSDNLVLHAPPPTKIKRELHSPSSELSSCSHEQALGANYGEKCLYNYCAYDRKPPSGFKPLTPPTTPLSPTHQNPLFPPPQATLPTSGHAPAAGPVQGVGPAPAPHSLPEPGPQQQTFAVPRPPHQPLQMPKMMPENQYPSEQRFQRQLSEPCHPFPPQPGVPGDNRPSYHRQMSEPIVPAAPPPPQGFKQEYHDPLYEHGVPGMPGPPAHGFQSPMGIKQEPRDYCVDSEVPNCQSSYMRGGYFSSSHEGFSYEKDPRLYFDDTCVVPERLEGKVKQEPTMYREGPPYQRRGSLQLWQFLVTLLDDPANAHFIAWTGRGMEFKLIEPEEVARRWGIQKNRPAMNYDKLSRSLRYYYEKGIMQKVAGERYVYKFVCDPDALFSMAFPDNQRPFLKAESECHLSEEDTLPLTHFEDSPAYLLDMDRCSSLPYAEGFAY
The target of another experiment is HSF1 (Homo sapiens, UniProt Q00613 1-529). The following applies: protein: recombinant; tags: N-terminal GST; chain copies: 3; dsDNA, one strand shown. In a few lines:
as §1

The next experiment addresses T8, SPIC (Homo sapiens, UniProt Q8N5J4 1-248).
T8 sequence: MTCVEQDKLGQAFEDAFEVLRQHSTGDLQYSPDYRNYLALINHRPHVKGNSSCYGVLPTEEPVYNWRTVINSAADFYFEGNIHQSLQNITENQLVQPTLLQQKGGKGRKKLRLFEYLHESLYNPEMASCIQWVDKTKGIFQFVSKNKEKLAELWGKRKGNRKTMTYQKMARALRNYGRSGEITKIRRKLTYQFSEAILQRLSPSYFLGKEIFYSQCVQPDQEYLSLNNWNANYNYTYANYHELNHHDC
The conditions noted are these: protein: recombinant; tags: N-terminal GST; dsDNA, one strand shown. The procedure, abridged:
as §1

Another experiment deals with ELF4 (Homo sapiens, UniProt Q99607 1-663). The conditions noted are these: protein: recombinant; tags: N-terminal GST; dsDNA, one strand shown. The procedure, abridged:
as §1

In the next experiment the target is T9, ELK4 (Homo sapiens, UniProt P28324-2 1-405).
T9 sequence: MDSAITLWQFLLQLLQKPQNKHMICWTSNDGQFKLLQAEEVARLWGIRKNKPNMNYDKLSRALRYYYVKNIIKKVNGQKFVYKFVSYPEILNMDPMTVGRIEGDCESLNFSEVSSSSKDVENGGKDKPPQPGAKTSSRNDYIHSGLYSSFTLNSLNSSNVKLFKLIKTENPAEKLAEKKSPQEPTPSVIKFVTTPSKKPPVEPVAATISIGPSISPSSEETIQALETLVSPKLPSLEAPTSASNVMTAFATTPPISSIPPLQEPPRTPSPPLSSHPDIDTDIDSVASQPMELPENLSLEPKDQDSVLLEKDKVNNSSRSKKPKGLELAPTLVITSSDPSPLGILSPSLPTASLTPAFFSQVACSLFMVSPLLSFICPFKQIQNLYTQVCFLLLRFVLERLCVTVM
The following applies: protein: recombinant; tags: N-terminal GST; dsDNA, one strand shown. In a few lines:
as §1

For another experiment, the target named is T10, ETV2 (Homo sapiens, UniProt O00321 1-342).
T10 sequence: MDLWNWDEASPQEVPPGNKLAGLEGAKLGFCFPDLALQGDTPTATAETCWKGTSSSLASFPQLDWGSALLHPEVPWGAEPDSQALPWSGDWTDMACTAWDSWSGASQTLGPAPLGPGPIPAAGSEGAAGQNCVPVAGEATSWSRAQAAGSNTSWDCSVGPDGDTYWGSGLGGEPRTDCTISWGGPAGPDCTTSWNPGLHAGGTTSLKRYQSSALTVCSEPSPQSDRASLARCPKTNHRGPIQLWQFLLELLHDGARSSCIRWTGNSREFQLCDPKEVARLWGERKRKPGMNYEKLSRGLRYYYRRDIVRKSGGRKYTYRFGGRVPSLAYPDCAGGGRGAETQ
The following applies: protein: recombinant; tags: N-terminal GST; dsDNA, one strand shown. The procedure, abridged:
as §1

For a further experiment, the target named is T11, ELF3 (Homo sapiens, UniProt P78545 1-371).
T11 sequence: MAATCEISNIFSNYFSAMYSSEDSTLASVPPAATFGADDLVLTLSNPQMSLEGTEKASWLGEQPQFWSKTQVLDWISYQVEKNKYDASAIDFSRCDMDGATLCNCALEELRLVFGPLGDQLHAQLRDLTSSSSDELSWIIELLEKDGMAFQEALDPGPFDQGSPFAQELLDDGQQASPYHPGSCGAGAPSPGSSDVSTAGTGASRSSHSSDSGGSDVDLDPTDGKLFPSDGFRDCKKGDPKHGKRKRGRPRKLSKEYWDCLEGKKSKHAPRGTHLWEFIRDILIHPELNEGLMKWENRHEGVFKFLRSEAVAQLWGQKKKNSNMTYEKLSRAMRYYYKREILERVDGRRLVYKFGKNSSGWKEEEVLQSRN
The conditions noted are these: protein: recombinant; tags: N-terminal GST; dsDNA, one strand shown. The procedure, abridged:
as §1

The target in a further experiment is CRX (Homo sapiens, UniProt O43186 1-299). The conditions noted are these: protein: recombinant; tags: N-terminal GST; dsDNA, one strand shown. The procedure, abridged: as §1
Chain of CRX (O43186 whole entry): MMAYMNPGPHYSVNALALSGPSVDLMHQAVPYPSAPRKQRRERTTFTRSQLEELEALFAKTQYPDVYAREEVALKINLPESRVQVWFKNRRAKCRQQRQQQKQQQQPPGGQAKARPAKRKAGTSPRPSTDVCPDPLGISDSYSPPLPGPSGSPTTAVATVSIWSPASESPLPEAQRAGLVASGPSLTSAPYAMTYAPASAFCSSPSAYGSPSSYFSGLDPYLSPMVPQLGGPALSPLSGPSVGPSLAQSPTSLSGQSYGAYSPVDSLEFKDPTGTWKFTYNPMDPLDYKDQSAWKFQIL
The target of the next experiment is ETV1 (Homo sapiens, UniProt P50549 1-477). The following applies: protein: recombinant; tags: N-terminal GST; dsDNA, one strand shown. The procedure, abridged:
as §1

Chain of HSF1 (Q00613 whole entry): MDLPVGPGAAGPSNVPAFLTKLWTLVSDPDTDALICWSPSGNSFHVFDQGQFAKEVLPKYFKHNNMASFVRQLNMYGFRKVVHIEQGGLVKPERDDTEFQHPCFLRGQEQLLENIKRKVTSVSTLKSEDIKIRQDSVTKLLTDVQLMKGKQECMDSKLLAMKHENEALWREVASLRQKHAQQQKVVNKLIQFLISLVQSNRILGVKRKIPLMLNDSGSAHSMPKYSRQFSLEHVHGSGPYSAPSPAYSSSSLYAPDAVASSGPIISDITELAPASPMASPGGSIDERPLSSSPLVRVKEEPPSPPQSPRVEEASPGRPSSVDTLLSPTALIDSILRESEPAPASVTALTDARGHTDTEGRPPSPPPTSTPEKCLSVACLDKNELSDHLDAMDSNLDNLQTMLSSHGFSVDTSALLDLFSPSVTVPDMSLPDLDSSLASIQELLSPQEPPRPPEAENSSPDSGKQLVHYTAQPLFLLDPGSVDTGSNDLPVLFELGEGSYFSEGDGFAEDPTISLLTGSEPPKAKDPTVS
Chain of ETV1 (P50549 whole entry): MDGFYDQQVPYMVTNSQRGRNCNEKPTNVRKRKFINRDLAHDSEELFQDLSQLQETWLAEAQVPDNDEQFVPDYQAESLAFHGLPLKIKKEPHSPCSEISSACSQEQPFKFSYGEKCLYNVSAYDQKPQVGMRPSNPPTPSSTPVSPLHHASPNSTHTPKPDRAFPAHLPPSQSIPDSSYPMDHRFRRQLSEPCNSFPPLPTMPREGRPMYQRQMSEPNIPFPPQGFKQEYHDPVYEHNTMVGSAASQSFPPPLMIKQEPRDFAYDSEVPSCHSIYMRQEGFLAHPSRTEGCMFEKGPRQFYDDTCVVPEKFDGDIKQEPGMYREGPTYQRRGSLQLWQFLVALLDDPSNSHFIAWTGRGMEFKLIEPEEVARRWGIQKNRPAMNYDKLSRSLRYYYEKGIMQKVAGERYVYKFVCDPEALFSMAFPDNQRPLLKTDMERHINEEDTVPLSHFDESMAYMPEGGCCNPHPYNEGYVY
Chain of ELF1 (P32519 whole entry): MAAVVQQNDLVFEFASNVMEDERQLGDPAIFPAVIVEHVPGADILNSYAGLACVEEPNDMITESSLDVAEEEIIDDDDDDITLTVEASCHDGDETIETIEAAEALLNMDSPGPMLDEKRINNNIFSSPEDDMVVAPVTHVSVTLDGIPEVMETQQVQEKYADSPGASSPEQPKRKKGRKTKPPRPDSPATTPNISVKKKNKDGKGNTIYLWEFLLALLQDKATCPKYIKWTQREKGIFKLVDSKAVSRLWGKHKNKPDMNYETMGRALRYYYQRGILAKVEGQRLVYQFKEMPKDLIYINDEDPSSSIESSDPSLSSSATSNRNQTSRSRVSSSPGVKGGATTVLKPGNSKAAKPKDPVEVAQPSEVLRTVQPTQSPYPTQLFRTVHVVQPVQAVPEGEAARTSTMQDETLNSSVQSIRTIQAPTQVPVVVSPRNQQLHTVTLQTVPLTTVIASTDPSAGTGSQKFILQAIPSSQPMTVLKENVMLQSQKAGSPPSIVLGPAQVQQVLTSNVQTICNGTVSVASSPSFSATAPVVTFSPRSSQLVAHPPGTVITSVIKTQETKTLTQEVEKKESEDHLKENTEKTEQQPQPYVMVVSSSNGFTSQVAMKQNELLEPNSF
Chain of ELF4 (Q99607 whole entry): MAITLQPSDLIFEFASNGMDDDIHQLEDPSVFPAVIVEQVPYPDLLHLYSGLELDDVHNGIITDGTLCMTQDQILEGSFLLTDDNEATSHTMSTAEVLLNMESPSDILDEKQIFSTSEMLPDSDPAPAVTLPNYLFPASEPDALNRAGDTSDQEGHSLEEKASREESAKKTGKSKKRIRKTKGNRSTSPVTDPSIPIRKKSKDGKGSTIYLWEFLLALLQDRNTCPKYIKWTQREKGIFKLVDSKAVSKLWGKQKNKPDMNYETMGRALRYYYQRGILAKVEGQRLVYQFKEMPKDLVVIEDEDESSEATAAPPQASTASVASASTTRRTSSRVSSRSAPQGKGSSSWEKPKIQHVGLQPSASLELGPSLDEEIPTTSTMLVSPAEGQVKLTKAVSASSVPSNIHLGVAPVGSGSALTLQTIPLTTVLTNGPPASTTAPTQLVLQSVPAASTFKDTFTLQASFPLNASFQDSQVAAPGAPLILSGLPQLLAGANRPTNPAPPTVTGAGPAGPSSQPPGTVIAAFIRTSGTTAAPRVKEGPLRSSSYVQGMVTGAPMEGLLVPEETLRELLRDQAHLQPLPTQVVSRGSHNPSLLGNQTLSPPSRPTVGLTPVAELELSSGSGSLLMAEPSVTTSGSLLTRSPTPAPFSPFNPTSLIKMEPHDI

Turning to CCTCCG, the binding signal with FLI1 was 1.18 fold enrichment (6-mer frequency, TF over GST control); in the experiment with ELK1, 1.55 fold enrichment (6-mer frequency, TF over GST control); with GABPA, 1.41 fold enrichment (6-mer frequency, TF over GST control); with ERG it was 1.35 fold enrichment (6-mer frequency, TF over GST control); with ELF1, 1.32 fold enrichment (6-mer frequency, TF over GST control); with EHF, 1.24 fold enrichment (6-mer frequency, TF over GST control). The binding signal is 1.41 fold enrichment (6-mer frequency, TF over GST control) in the experiment with SPI1; 1.48 fold enrichment (6-mer frequency, TF over GST control) in the experiment with SPIB; 1.38 fold enrichment (6-mer frequency, TF over GST control) with ELK3; 1.45 fold enrichment (6-mer frequency, TF over GST control) with FEV; 1.34 fold enrichment (6-mer frequency, TF over GST control) with ETV5; 1.01 fold enrichment (6-mer frequency, TF over GST control) with HSF1. Also, the binding signal was 1.62 fold enrichment (6-mer frequency, TF over GST control) in the experiment with SPIC; 1.38 fold enrichment (6-mer frequency, TF over GST control) with ELF4; 1.36 fold enrichment (6-mer frequency, TF over GST control) with ELK4; 1.33 fold enrichment (6-mer frequency, TF over GST control) with ETV2; 1.32 fold enrichment (6-mer frequency, TF over GST control) with ELF3; 1.07 fold enrichment (6-mer frequency, TF over GST control) with CRX. In addition, in the experiment with ETV1, the binding signal was 1.4 fold enrichment (6-mer frequency, TF over GST control).
